Experiment [1] concerns the target Estrogen receptor (Homo sapiens) (UniProt P03372). Put plainly: CCTE_Deisenroth_AIME_384WELL_LUC_Active: CCTE's 384-well Estrogen Receptor Transactivation Assay with AIME metabolic competence (ERTA luciferase; metabolism positive), Deisenroth Lab (AID 2284030; active = hit-call score of the fitted dose curve at least 0.9, where 1 is the maximum). A digest of the protocol:
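VM7Luc4E2 breast cells were given, for 24 hours, medium pre-incubated for 2 hours with parent chemical (0.002-200 uM, 10 concentrations) and alginate-encapsulated phenobarbital/beta-naphthoflavone-induced rat hepatic S9. Luciferase gain of signal was fitted against 17beta-estradiol; n=4 or more.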

Experiment [2] is described as follows: CCTE_Shafer_MEA_dev_firing_rate_mean: CCTE's Neural Network Formation Assay for Mean Firing Rate, Shafer Lab (AID 2284031).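 For AC50: curve fitted for loss of firing so AC50 reflects decreased mean firing rate.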 A digest of the protocol: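 Read-out: spike count/recording length, averaged over active electrodes, then AUC across days 5, 7, 9, 12. Rat cortical cultures on MEA; continuous 12-day exposure, media and treatment renewed DIV 5, 9; DMSO baseline.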

Experiment [3] can be described thus: CCTE_Shafer_MEA_dev_per_burst_spike_percent: CCTE's Neural Network Formation Assay for Percent of Spikes in a Burst, Shafer Lab (AID 2284032).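 For AC50: fitted as a decrease in burst spike percentage below DMSO baseline.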 A digest of the protocol:
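Value is trapezoidal AUC over recordings on days 5, 7, 9 and 12 of the well-mean fraction of spikes falling in single-electrode bursts; rat cortical cultures exposed continuously from plating, treatment renewed DIV 5 and 9, fitted downward against DMSO.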

The nature of experiment [4]: CCTE_Deisenroth_AIME_384WELL_CTox_Active: Cytotoxicity Assessment (CTOX) in CCTE's 384-well Estrogen Receptor Transactivation Assay with AIME metabolic competence (metabolism positive), Deisenroth Lab (AID 2284037; active = hit-call score of the fitted dose curve at least 0.9, where 1 is the maximum;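 note: chemicals first conditioned 2 h by alginate-bound induced rat liver S9 before cells; activity means signal loss indicating cell death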). In short, it runs like this: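 VM7Luc4E2 breast cells received medium pre-incubated 2 h with chemical over alginate microspheres holding induced male Sprague Dawley rat liver S9; viability read 24 h later by protease-substrate fluorescence. Loss of signal, bidirectional fit, 0.002–200 uM.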

Experiment [5] is described as follows: CCTE_Shafer_MEA_acute_per_network_burst_electrodes_number_mean: CCTE's Neural Acute Assay for Mean Number of Electrodes in a Network Burst, Shafer Lab (AID 2284021).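 Note: curves fitted for decreases only so hits reduce electrodes per burst.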 A digest of the protocol:
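Percent change from baseline was computed as mean electrode count per network burst, comparing 40 min recordings before and during compound (0.03-40 uM) exposure. Cultures were rat cortical neurons at DIV 13 or 15, recorded on MEAs at 37 C with an adaptive 8x rms threshold.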

The nature of experiment [6]: CCTE_Shafer_MEA_acute_network_burst_percentage: CCTE's Neural Acute Assay for Percentage of Network Bursts, Shafer Lab (AID 2284022).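 Note: curves fitted for loss so actives lower network burst percentage.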 In short, it runs like this: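 Network burst percentage (spikes in network bursts divided by total spikes) recorded at 37 C over 40 min baseline and 40 min after compound, 0.03-40 uM, in rat cortical cultures at DIV 13 or 15. Analysed as percent change from baseline versus DMSO.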

Experiment [7] in a line: CCTE_Shafer_MEA_acute_cross_correlation_area: CCTE's Neural Acute Assay for Area of Cross Correlation, Shafer Lab (AID 2284024).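 For outcome: rat primary cortical neuron networks on 48-well MEA at DIV 13 or 15 with 40 min exposure.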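 Note: area under pooled inter-electrode spike cross-correlation near zero lag as percent change from own baseline; curves fitted for loss of cross-correlation area so actives lower synchrony.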 In short, it runs like this:
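Percent change in well-wide cross-correlation area (window around zero lag) between 40 min baseline and 40 min post-compound recordings, 37 C; rat cortical cultures on MEA at DIV 13 or 15, dosed 0.03-40 uM, wells needing >/= 10 active electrodes.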

The nature of experiment [8]: CCTE_Shafer_MEA_acute_cross_correlation_HWHM: CCTE's Neural Acute Assay for Cross Correlation at Half Width at Half Maximum, Shafer Lab (AID 2284026).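 For outcome: spontaneous network firing of rat primary cortical neurons on multiwell microelectrode arrays.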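 Note: percent change per well from pre-dose baseline in spike cross-correlogram half width; hits are a decrease in cross-correlogram half width relative to DMSO.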 In short, it runs like this:
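Per-well percent change in cross-correlogram half width at half maximum, derived from 40-min recordings before and after compound (0.03-40 uM) at 37 C. Cultures were rat cortical neurons, DIV 13 or 15, with adaptive spike detection at 8x rms.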

The nature of experiment [9]: CCTE_Shafer_MEA_acute_synchrony_index: CCTE's Neural Acute Assay for Synchrony, Shafer Lab (AID 2284027).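 Note: network synchrony index of spontaneous spiking in primary rat cortical neurons on MEAs; fitted for loss of signal so actives lower synchrony relative to DMSO.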 A digest of the protocol: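 Rat cortical cultures, DIV 13/15; spikes detected at 8x rms noise, 300-5000 Hz band-pass. Compound 0.03-40 uM, ≥3 wells; 40-min pre- and post-exposure recordings, 37 C. Readout: % change in synchrony index; loss-of-signal fit vs DMSO.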

Experiment [10] is described as follows: CCTE_Deisenroth_AIME_384WELL_CTox_Inactive: Cytotoxicity Assessment (CTOX) in CCTE's 384-well Estrogen Receptor Transactivation Assay without AIME metabolic competence (metabolism negative), Deisenroth Lab (AID 2284039; active = hit-call score of the fitted dose curve at least 0.9, where 1 is the maximum;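 note: cell viability via live-cell protease substrate cleaved to fluorescent probe; cells exposed 24 h to medium preincubated 2 h with alginate-water beads without S9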). A digest of the protocol: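 Fluorescence from a live-cell protease substrate, read after 24 h in VM7Luc4E2 cells, indicated viability. Test medium came from a 2 h AIME step without hepatic S9 (alginate-water microspheres); concentrations spanned 0.002 - 200 uM, single technical replicate per run.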

“And” between values parts separate entries of the source, which are not always exact repeats. Equal values may be shown once. Inconclusive results are not listed. The source holds several records for some structures; these can differ, active in one and inactive in another. The source made the active and inactive calls. Rule for the calls, unless noted: active = hit-call score of the fitted dose curve at least 0.9, where 1 is the maximum; inactive = score below 0.9.

In general, AC50 refers to the concentration giving half of the maximal activity seen.

Sequence of Estrogen receptor (Homo sapiens) (P03372 whole entry, looked up): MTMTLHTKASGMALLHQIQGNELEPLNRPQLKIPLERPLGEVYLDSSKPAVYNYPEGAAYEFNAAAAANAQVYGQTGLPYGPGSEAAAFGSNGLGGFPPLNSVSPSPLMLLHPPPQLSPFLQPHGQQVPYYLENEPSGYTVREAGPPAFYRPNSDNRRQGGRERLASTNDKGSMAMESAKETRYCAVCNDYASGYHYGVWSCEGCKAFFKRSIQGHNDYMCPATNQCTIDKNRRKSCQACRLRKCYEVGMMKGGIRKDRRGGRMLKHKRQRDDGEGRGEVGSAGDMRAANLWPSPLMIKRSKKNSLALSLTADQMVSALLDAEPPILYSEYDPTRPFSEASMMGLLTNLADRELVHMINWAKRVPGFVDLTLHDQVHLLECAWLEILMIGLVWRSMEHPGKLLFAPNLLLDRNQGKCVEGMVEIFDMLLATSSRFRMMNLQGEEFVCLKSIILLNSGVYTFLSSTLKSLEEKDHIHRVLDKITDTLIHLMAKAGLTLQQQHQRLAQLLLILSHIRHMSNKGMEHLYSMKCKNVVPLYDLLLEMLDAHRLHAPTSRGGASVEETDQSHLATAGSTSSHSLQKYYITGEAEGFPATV

On to `COP(=O)(OC)OC=C(Cl)Cl`, for which the outcome in experiment [1], in [2], in [3] and in experiment [4] was inactive. Besides, the AC50 in experiment [2] was 9.72 µM (active); in experiment [3], 4.26 µM (active).
As for `CCCN(CCOc1c(Cl)cc(Cl)cc1Cl)C(=O)n1ccnc1`, the outcome in experiment [5], in experiment [6], in experiment [7], in experiment [8] and in experiment [9] was inactive.
Take `CNC(=O)Oc1ccccc1OC(C)C`: in [1], the call was inactive.
For the compound `Clc1ccccc1-c1nnc(-c2ccccc2Cl)nn1`, the outcome in [5], in experiment [6], in [7], in experiment [8], in experiment [9] and in experiment [1] was inactive. Further, the outcome in [4] and in experiment [10] was inactive.
With `CC1(c2ccc(Oc3ccccc3)cc2)OC(=O)N(Nc2ccccc2)C1=O` (stereo not drawn), the AC50 in [2] is 8.59 µM (active); in experiment [3], 4.72 µM (active).
Regarding `O=S1OCC2C(CO1)C1(Cl)C(Cl)=C(Cl)C2(Cl)C1(Cl)Cl` (stereo not drawn), the AC50 in experiment [5] was 0.177 µM (active); in experiment [6] it was 24.4 µM (active); in experiment [7], 0.0502 µM (active); in experiment [8], 19.8 µM (active); in experiment [9], 23.7 µM (active); in experiment [1] it was 13.8 µM (active). Further, the AC50 in experiment [3] is 8.83 µM (active). The call in experiment [5], in experiment [6], in [7], in [8], in experiment [9] and in experiment [2] was inactive. Also, the compound was called inactive in experiment [4] and in experiment [10].
Take `O=C1c2ccccc2C(=O)N1SC(Cl)(Cl)Cl`: the compound was called inactive in experiment [5], in experiment [7], in [8] and in experiment [9]. Further, the AC50 in [6] was 28.8 µM (active).
Consider `Oc1ccc(Cl)cc1Cc1ccccc1`, for which the AC50 is 8.31 µM (active) in experiment [5], 5.05 µM (active) in [6], 0.457 µM (active) in [7] and 5.05 µM (active) in [9].
Turning to `O=C(O)CCCOc1ccc(Cl)cc1Cl`, the call in experiment [5], in experiment [6], in [7], in experiment [8] and in experiment [9] was inactive.
As for `CC(C)(C)C(O)/C(=C\c1ccc(Cl)cc1Cl)n1cncn1` (stereo not drawn), the values for the AC50 in [4] and in [10] were 148 µM (active) and 144 µM (active), respectively.
`CNC(=O)Oc1cccc(N=CN(C)C)c1`: the result in experiment [1], in experiment [4] and in experiment [10] was inactive.
With `O=S(=O)(O)C(F)(F)C(F)(F)C(F)(F)C(F)(F)C(F)(F)C(F)(F)C(F)(F)C(F)(F)F`, the outcome in experiment [5], in experiment [6], in experiment [7], in experiment [8], in experiment [9] and in experiment [2] was inactive. Besides, the result in experiment [3] was inactive. Further, the AC50 in experiment [3] was 77.9 µM (active); in experiment [10], 100 µM (active).
`ClC1C(Cl)C(Cl)C(Cl)C(Cl)C1Cl` (stereo not drawn): the AC50 was 1.1 µM (active) in [5], 9.69 µM (active) in [7] and 1.22 µM (active) in experiment [9]. Also, the compound was classed as inactive in experiment [8], in experiment [2] and in experiment [3].
As for `O=C(O)C(F)(F)C(F)(F)C(F)(F)C(F)(F)C(F)(F)C(F)(F)C(F)(F)F`, the compound was called inactive in experiment [2], in experiment [3], in experiment [4] and in [10].
As for `CNC(=O)CSP(=S)(OC)OC`, the result in experiment [5], in experiment [6], in [7], in experiment [8], in experiment [9] and in [2] was inactive. In addition, the AC50 was 79.3 µM (active) in experiment [2]; 63.8 µM (active) and 27.9 µM (active) in [3].
`Cc1[nH]c(=O)n(C(C)(C)C)c(=O)c1Cl`: the compound was classed as inactive in experiment [1], in experiment [4] and in [10].
Take `CC[C@H](C)[C@H]1O[C@]2(C=C[C@@H]1C)C[C@@H]1C[C@@H](C/C=C(\C)[C@@H](O[C@H]3C[C@H](OC)[C@@H](O[C@H]4C[C@H](OC)[C@@H](O)[C@H](C)O4)[C@H](C)O3)[C@@H](C)/C=C/C=C3\CO[C@@H]4[C@H](O)C(C)=C[C@@H](C(=O)O1)[C@]34O)O2` (tested in a mixture with another compound): the AC50 in experiment [5] is 0.05 µM (active); in experiment [7] it was 0.00277 µM (active); in [8], 0.0109 µM (active); in experiment [9], 0.165 µM (active); in experiment [2], 0.611 nM (active) and 1.02 nM (active); in experiment [3], 9.62 nM (active) and 1.82 nM (active). In experiment [6], the call was inactive.
For `CCOC1Oc2ccc(OS(C)(=O)=O)cc2C1(C)C` (stereo not drawn), the AC50 in experiment [4] and in experiment [10] was 100 µM (active) in each case.
For `O=C(O)COc1ccc(Cl)cc1Cl`, the result in experiment [2], in experiment [3] and in [10] was inactive.

For the origin of these results see PubChem BioAssay (EPA / NIEHS).
